Most compounds without a hit are left out; they make up all but 2.5% or so of the library.
MEKK2 mut-MEK5 – MEK5 binding signal on mutant MEKK2 PB1, primary screen, biochemical, multiplex bead flow cytometry, Alexa488-MEK5; Alexa488-MEK5 binding to MEKK2 mutant; percent response, % at 10 µM; 0.35% of 290,000 active; AID 1530, 2009; in the data active = percent response above about 24%, passing the limit was not always enough
MEKK2wt PB1 HTS – modulators of MEK5 binding to wildtype MEKK2, primary screen, biochemical, multiplex bead flow cytometry, Alexa488-MEK5; Mitogen-activated protein kinase kinase kinase 2 (Homo sapiens), Q9Y2U5; Alexa488-MEK5 binding to MEKK2 WT; actives lie on both sides; binding response (% of control), % at 10 µM; 1.1% of 290,000 active; in the data active = binding response below about 67% or above about 130%
GRK2 aptamer HTS – compounds blocking aptamer binding on GRK2 – biochemical, human GRK2, bead flow cytometry, HTS, primary screen; Beta-adrenergic receptor kinase 1 (Homo sapiens), P25098; FAM-aptamer displacement from GRK2; inhibition of aptamer binding, % at 10 µM; 0.59% of 330,000 active; AID 488847, 2010;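 active = inhibition of aptamer binding above 40%, roughly 3 SD of noise, on plates passing a quality check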;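 note: median bead fluorescence of bound FAM aptamer so fluorescent compounds give negative values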
MEKK3 PB1 HTS – modulators of MEKK3-MEK5 PB1 binding, primary screen, biochemical, wildtype MEKK3, multiplex bead flow cytometry, Alexa488-MEK5; Mitogen-activated protein kinase kinase kinase 3 (Homo sapiens), Q99759; bead-based flow cytometry, Alexa488-MEK5 binding to MEKK3; actives lie on both sides; 0 = blocked by unlabeled MEK5, 100 = vehicle; binding response (% of control), % at 10 µM; 1.4% of 290,000 active; AID 1529, 2009;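 active = binding response more than 3 SD above or below the average of its plate-row segment, actives on both sides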;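 note: Alexa488 bead fluorescence after subtracting the streptavidin-only scavenger bead signal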
Target sequence (Q99759 whole entry, looked up): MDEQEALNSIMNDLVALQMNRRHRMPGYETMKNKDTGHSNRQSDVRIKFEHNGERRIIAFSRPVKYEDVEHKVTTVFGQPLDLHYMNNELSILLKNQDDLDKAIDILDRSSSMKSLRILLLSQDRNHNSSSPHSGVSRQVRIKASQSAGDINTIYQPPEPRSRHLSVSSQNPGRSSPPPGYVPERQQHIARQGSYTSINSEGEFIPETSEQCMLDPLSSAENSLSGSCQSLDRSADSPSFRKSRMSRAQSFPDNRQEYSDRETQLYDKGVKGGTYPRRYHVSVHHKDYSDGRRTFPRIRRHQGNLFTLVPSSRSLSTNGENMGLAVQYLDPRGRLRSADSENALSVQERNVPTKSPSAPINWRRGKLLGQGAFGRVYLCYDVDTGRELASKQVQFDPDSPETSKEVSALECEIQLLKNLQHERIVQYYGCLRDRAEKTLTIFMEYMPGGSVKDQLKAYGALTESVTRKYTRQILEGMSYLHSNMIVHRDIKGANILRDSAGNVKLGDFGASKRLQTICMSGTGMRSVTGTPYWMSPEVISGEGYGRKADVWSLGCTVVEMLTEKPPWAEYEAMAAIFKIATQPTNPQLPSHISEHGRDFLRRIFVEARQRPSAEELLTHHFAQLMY
MEKK2wt confirm – modulators of MEK5 binding to wildtype MEKK2, confirmation, biochemical, single concentration, multiplex bead flow cytometry. Alexa488-MEK5 binding to MEKK2 WT; actives lie on both sides. AID 1892, 2009. 2.4% of 5,900 active. binding response (% of control), % at 10 µM. shares compounds with MEKK3 PB1 HTS; in the data active = binding response below about 16% or above about 210%; inactive = in between
MEKK2mut-MEK5 – mutant MEKK2 PB1-MEK5 binding signal retest – biochemical, single concentration, multiplex bead flow cytometry, confirmation | Alexa488-MEK5 binding to MEKK2 mutant | shares compounds with MEKK3 PB1 HTS | percent response, % at 10 µM | AID 1893, 2009 | 2% of 5,900 active; in the data active = percent response mostly above about 71%, no sharp cut-off; inactive = mostly below about 38%;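 note: higher means compound restores mutant binding toward wildtype level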
MEKK3 confirm – MEKK3 wild-type PB1 binding to MEK5, inhibitors, confirmation, biochemical, bead multiplex flow cytometry, single concentration, wildtype | Alexa488-MEK5 binding to MEKK3; hits give low values | 1.8% of 5,900 active | binding response (% of control), % at 10 µM | shares compounds with MEKK3 PB1 HTS;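 active = binding response below 72% of control, or above a set upper limit, though filed actives all read lower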;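 note: lower values mean stronger disruption of MEK5 binding to MEKK3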
Numbers stand for hits; [ ] = dose if it differs, or a comment.

What do the screens show for `O=C(C1=C[C@@H](c2ccc(C(F)(F)F)cc2)C[C@@H](OCCCCO)O1)N1CCN(Cc2ccccc2)CC1`?
MEKK2 mut-MEK5: inactive; MEKK2wt PB1 HTS: inactive; GRK2 aptamer HTS: inactive; MEKK3 PB1 HTS: 73.0[inhibitor]; MEKK2wt confirm: inactive; MEKK2mut-MEK5: inactive; MEKK3 confirm: inactive

Results for CC(C)N(C(=O)Cn1cc(SCC(N)=O)c2ccccc21)C(C)C ?
MEKK2 mut-MEK5: inactive; MEKK2wt PB1 HTS: inactive; GRK2 aptamer HTS: inactive; MEKK3 PB1 HTS: inactive

What do the screens show for `COc1cccc(CN2CCNC(=O)C2CC(=O)NCCN2CCCCC2=O)c1` (stereo not drawn)?
MEKK2 mut-MEK5: inactive; MEKK2wt PB1 HTS: inactive; GRK2 aptamer HTS: inactive; MEKK3 PB1 HTS: inactive

How did NS(=O)(=O)c1ccc(CCNC(=O)C2CCN(S(=O)(=O)c3ccc(Br)s3)CC2)cc1 do in these assays?
MEKK2 mut-MEK5: inactive; MEKK2wt PB1 HTS: 3.0[inhibitor]; GRK2 aptamer HTS: inactive; MEKK3 PB1 HTS: 2.0[inhibitor]; MEKK2wt confirm: inactive; MEKK2mut-MEK5: inactive; MEKK3 confirm: inactive

How did Cn1c(CN2CCN(C(=O)c3ccc(F)cc3)CC2)nc2cc([N+](=O)[O-])ccc21 do in these assays?
MEKK2 mut-MEK5: inactive; MEKK2wt PB1 HTS: inactive; GRK2 aptamer HTS: inactive; MEKK3 PB1 HTS: 147; MEKK2wt confirm: inactive; MEKK2mut-MEK5: inactive; MEKK3 confirm: inactive

What do the screens show for `C#CCOCCOCCOCCNc1nc(N2CCN(C(=O)[C@H]([C@@H](C)CC)n3cc([C@@H](N)CO)nn3)CC2)nc(N2CCN(C(=O)[C@H]([C@@H](C)CC)n3cc([C@@H](N)CO)nn3)CC2)n1`?
MEKK2 mut-MEK5: inactive; MEKK2wt PB1 HTS: inactive; MEKK3 PB1 HTS: inactive

What do the screens show for `N#Cc1ccc(COC(=O)c2ccc3c(c2)OCO3)cc1`?
MEKK2 mut-MEK5: inactive; MEKK2wt PB1 HTS: inactive; GRK2 aptamer HTS: inactive; MEKK3 PB1 HTS: inactive

What do the screens show for `COc1ccc2c(c1)CCc1cn3nc(C)cc3nc1-2`?
MEKK2 mut-MEK5: inactive; MEKK2wt PB1 HTS: inactive; GRK2 aptamer HTS: inactive; MEKK3 PB1 HTS: 8.0[inhibitor]; MEKK2wt confirm: inactive; MEKK2mut-MEK5: inactive; MEKK3 confirm: inactive

How did COc1cccc(NC(=O)COC(=O)C2=NN(c3ccccc3)C(=O)CC2)c1 do in these assays?
GRK2 aptamer HTS: inactive

What do the screens show for `Cc1ccc(S(=O)(=O)N(CC(=O)N/N=C/c2ccco2)c2cc(Cl)cc(Cl)c2)cc1`?
MEKK2 mut-MEK5: inactive; MEKK2wt PB1 HTS: inactive; GRK2 aptamer HTS: inactive; MEKK3 PB1 HTS: 128; MEKK2wt confirm: inactive; MEKK2mut-MEK5: inactive; MEKK3 confirm: inactive

How did Cc1ccc(NC(=O)c2c([N+](=O)[O-])c(C(C)(C)C)nn2C)c(C)c1 do in these assays?
MEKK2 mut-MEK5: inactive; MEKK2wt PB1 HTS: inactive; GRK2 aptamer HTS: inactive; MEKK3 PB1 HTS: 137; MEKK2wt confirm: inactive; MEKK2mut-MEK5: inactive; MEKK3 confirm: inactive

Results for COc1cc(NC(=O)CN(C)Cc2ccc(OC(F)F)cc2)c(C)cc1[N+](=O)[O-] ?
MEKK2 mut-MEK5: inactive; MEKK2wt PB1 HTS: inactive; GRK2 aptamer HTS: inactive; MEKK3 PB1 HTS: inactive

Results for COc1ccc(SC[C@H](CC(C)C)N2CCN(CCc3ccccc3)CCC2=O)cc1 ?
MEKK2 mut-MEK5: inactive; MEKK2wt PB1 HTS: 137.0; GRK2 aptamer HTS: inactive; MEKK3 PB1 HTS: inactive; MEKK2wt confirm: inactive; MEKK2mut-MEK5: inactive; MEKK3 confirm: inactive

How did CCCCCc1cc(=O)oc2c(C(CCN3CCCC(C)C3)c3ccc(OC)cc3)c(OC)cc(OC)c12 (stereo not drawn) do in these assays?
MEKK2 mut-MEK5: 58.0; MEKK2wt PB1 HTS: 153.0; GRK2 aptamer HTS: inactive; MEKK3 PB1 HTS: inactive; MEKK2wt confirm: inactive; MEKK2mut-MEK5: 107.0; MEKK3 confirm: inactive

Results for Cc1ccc(NC(=O)Cc2c(O)c3ccccc3[nH]c2=O)c(C)c1 ?
MEKK2 mut-MEK5: inactive; MEKK2wt PB1 HTS: inactive; GRK2 aptamer HTS: inactive; MEKK3 PB1 HTS: inactive

What do the screens show for `C#CCOCCOCCOCCNc1nc(N2CCN(C(=O)[C@H]([C@@H](C)CC)n3cc([C@@H](N)Cc4ccc(O)cc4)nn3)CC2)nc(N2CCN(C(=O)[C@H](Cc3cc4ccccc4[nH]3)n3cc([C@@H](N)CC(C)C)nn3)CC2)n1`?
GRK2 aptamer HTS: inactive

How did O=C(Nc1ccc(S(=O)(=O)NCc2ccccc2)cc1)c1ccccc1[N+](=O)[O-] do in these assays?
MEKK2 mut-MEK5: inactive; MEKK2wt PB1 HTS: inactive; GRK2 aptamer HTS: inactive; MEKK3 PB1 HTS: 158; MEKK2wt confirm: inactive; MEKK2mut-MEK5: inactive; MEKK3 confirm: inactive

Results for COc1ccc(Nc2nc(C)c3ccccc3n2)cc1 ?
MEKK2 mut-MEK5: inactive; MEKK2wt PB1 HTS: 140; GRK2 aptamer HTS: inactive; MEKK3 PB1 HTS: inactive; MEKK2wt confirm: inactive; MEKK2mut-MEK5: inactive; MEKK3 confirm: inactive

What do the screens show for `CC(=O)Nc1ccc(SCC(=O)NC(=O)c2ccc(S(=O)(=O)N(C)C)cc2)cc1`?
GRK2 aptamer HTS: inactive

What do the screens show for `COc1ccc(CC(=O)Nc2sccc2C#N)cc1S(=O)(=O)N1CCOCC1`?
GRK2 aptamer HTS: inactive

Results for COc1ccccc1N1CC(C)(C)C(=O)N(C(=O)c2c(F)cccc2Cl)C1=S ?
MEKK2 mut-MEK5: inactive; MEKK2wt PB1 HTS: inactive; GRK2 aptamer HTS: inactive; MEKK3 PB1 HTS: inactive

How did CCN1CCc2nc(NC(=O)CC(c3ccccc3)c3ccccc3)sc2C1 do in these assays?
MEKK2 mut-MEK5: 44; MEKK2wt PB1 HTS: 183; GRK2 aptamer HTS: inactive; MEKK3 PB1 HTS: inactive; MEKK2wt confirm: inactive; MEKK2mut-MEK5: inactive; MEKK3 confirm: inactive

How did Cc1ccc(Nc2cc(C)nc(NCc3ccccc3)n2)cc1 do in these assays?
MEKK2 mut-MEK5: inactive; MEKK2wt PB1 HTS: 151.0; GRK2 aptamer HTS: inactive; MEKK3 PB1 HTS: inactive; MEKK2wt confirm: inactive; MEKK2mut-MEK5: inactive; MEKK3 confirm: inactive

Results for Cc1ccc(C)c(NC(=O)CN2C(=O)NC(CCc3ccccc3)C2=O)c1 (stereo not drawn) ?
GRK2 aptamer HTS: inactive

How did CSc1nc(/C=C2\C=Nc3ccccc32)c(O)n1C do in these assays?
MEKK2 mut-MEK5: inactive; MEKK2wt PB1 HTS: inactive; GRK2 aptamer HTS: inactive; MEKK3 PB1 HTS: inactive

Results for COc1ccc(C(CCN2CCCC(C)C2)c2c(OC)cc(OC)c3c2OC(=O)CC3c2cc(OC)c(OC)c(OC)c2)cc1 (stereo not drawn) ?
MEKK2 mut-MEK5: inactive; MEKK2wt PB1 HTS: 145.0; MEKK3 PB1 HTS: inactive; MEKK2wt confirm: inactive; MEKK2mut-MEK5: inactive; MEKK3 confirm: inactive

What do the screens show for `Cc1ccc(NS(=O)(=O)c2cc([N+](=O)[O-])ccc2N/N=C/c2sc(N3CCOCC3)nc2-c2ccccc2)c(C)c1`?
MEKK2 mut-MEK5: inactive; GRK2 aptamer HTS: inactive; MEKK3 PB1 HTS: 10[inhibitor]; MEKK2wt confirm: inactive; MEKK2mut-MEK5: inactive; MEKK3 confirm: inactive

Assay outcomes (PubChem BioAssay)
